# A selection: hits, their analogues and other compounds. The true share with any hit is near 3.2%.
# rCAG RNA binder: molecules binding r(CAG) RNA repeats. r(CAG) RNA repeat, TO-PRO-1 dye displacement fluorescence. hit rate 1.3% among 370,000. inhibition, % at 3 µM;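 active = inhibition above the plate cutoff, the mean of all test compounds on that plate plus 3 SD, cut at about 35% in these data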;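 note: 0% = DMSO alone and 100% = 100 µM mitoxantrone as full dye displacement; higher means more dye released from RNA so lower well fluorescence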
# sPLA2-III inh: Blocks human group III sPLA2 activity. Q9NZ20. QFRET BODIPY PC-A2 liposome hydrolysis, fluorescence. inhibition, % at 12.2 µM. hit rate 0.56% among 370,000;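 active = inhibition above mean plus 3 SD of compounds lying within the high and low control bounds, cut at about 19% in these data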;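 note: 0% = median of test compound wells and 100% = no enzyme DMSO wells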
# Target sequence (Q9NZ20 whole entry, looked up): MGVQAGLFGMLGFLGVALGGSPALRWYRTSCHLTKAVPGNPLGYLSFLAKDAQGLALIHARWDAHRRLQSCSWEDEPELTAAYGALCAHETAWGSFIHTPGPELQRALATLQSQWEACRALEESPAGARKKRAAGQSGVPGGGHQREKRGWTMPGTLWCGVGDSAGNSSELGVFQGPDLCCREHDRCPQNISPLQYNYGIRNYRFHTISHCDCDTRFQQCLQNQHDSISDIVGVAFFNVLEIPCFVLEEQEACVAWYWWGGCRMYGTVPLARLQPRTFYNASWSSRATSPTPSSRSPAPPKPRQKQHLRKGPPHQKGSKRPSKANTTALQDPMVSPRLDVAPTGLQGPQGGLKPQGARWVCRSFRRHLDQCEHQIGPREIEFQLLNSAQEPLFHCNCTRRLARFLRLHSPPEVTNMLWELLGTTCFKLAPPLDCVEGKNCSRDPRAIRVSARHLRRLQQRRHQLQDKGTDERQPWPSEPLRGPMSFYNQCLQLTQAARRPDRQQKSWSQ
# MsrA act: activators of bovine methionine sulfoxide reductase A; purified bovine MsrA, absorbance read-out; activation, % at 10.6 µM; hit rate 0.3% among 360,000; in the data active = activation above about 7.5%;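 note: 0% = vehicle and 100% = reference activator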
# MsrA inh: inhibitors of bovine MsrA | purified bovine MsrA, absorbance read-out | inhibition, % at 15.5 µM | hit rate 0.75% among 360,000 | AID 651718; in the data active = inhibition above about 4.5%;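 note: 0% = vehicle wells with enzyme and 100% = reference inhibitor wells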
# PG9 Ab binder: binds the HIV-1 gp120 antibody PG9; TR-FRET gp120-PG9 antibody binding; inhibition, % at 6.7 µM; hit rate 0.43% among 360,000; in the data active = inhibition above about 8.5%
# PG9 binder conf: PG9 antibody binding, confirmed | shares compounds with PG9 Ab binder | TR-FRET PG9 antibody binding, biochemical | inhibition, % at 6.7 µM | hit rate 90% among 1,500; in the data active = inhibition above about 9%
# PGV04 counter: PGV04 control antibody binding, counter-screen. shares compounds with PG9 Ab binder. TR-FRET PGV04 antibody-gp120 binding, biochemical. inhibition, % at 6.7 µM. hit rate 95% among 1,500; in the data active = inhibition above about 9.5%
# PG9 bind DR: PG9 antibody binding, dose response | AID 651848 | shares compounds with PG9 Ab binder | TR-FRET PG9 antibody-gp120 binding inhibition | 95 tested, under 10 active | IC50, µM; in the data active = IC50 below about 10 µM
# PGV04 binding DR: PGV04 binding, dose response counter-screen. hit rate 20% among 95. TR-FRET binding to control antibody PGV04. shares compounds with PG9 Ab binder. IC50, µM
# PG126 binding DR: binds control antibody PG126 in PG9 counter-screen | hit rate 20% among 95 | shares compounds with PG9 Ab binder | IC50, µM | TR-FRET binding to antibody PG126, counterscreen
# Active calls of the source: *; x = not tested or not shown. Cut-off read from the data, not from the text of the source, unless noted: active = IC50 below about 9 µM; inactive = the rest.
SMILES,rCAG RNA binder,sPLA2-III inh,MsrA act,MsrA inh,PG9 Ab binder,PG9 binder conf,PGV04 counter,others
COC(=O)[C@]12C[C@H](CC(=O)NCc3cccc(C(F)(F)F)c3)C(=O)N(Cc3cccc4ccccc34)C1=C[C@H](C1CCCC1)O[C@@H]2C,5.1,-1.5,x,x,x,x,x,
CCCC(=O)OC12CCCN(C1)/C(=C/c1cccc(N(C)C)c1)C2 (centres undefined),-0.2,5.4,x,x,x,x,x,
CC(=O)c1sc(NC(=O)C(C)C)nc1C,3.4,2.6,-8.3,2.0,47.7*,46.4*,64.4*,
O=C1NC(=S)NC1=Cc1ccc(O)cc1,-0.3,3.4,2.0,1.3,-17.2,x,x,
CN(Cc1c(O)ccc2c1oc(=O)c1ccccc12)C1CCCCC1,13.3,3.3,-10.4,0.7,9.9*,11.7*,16.7*,
Cc1nc(NC(=O)C2CC2)sc1C(=O)Nc1ccc(Br)cc1,5.1,3.0,-3.2,0.3,13.7*,13.9*,15.3*,
Cc1ccc(-c2nc3cccnc3s2)cc1NC(=O)C1c2ccccc2Oc2ccccc21,2.6,6.5,-1.6,1.0,19.1*,30.0*,63.2*,
COc1nccnc1NS(=O)(=O)c1ccc(N=Cc2c(C)[nH]n(-c3ccccc3)c2=O)cc1,9.7,15.4,-1.6,3.3,-1.6,x,x,
O=C(CSc1ncccc1-c1nc2ccccc2[nH]1)N1CCc2ccccc21,7.5,-3.9,0.2,-0.1,13.9*,20.9*,33.0*,
CCCCOCCCNC(=O)C[C@@H]1C[C@@]2(C(=O)OCC)CCCC=C2N(CCc2ccc(OC)c(OC)c2)C1=O,-0.5,-5.3,x,-1.1,-1.1,x,x,
O=C(Cn1nnc(-c2ccccc2NC(=O)c2ccccc2F)n1)NC1CCCC1,1.6,0.7,-4.0,-0.2,12.4*,39.8*,42.6*,
CC(C)c1cc(C(C)C)c(S(=O)(=O)N2CCC(C(=O)NCc3cccs3)CC2)c(C(C)C)c1,6.3,-3.6,x,x,x,x,x,
O=c1ccc(-c2ccc(S(=O)(=O)N3CCN(c4ccccc4)CC3)o2)n[nH]1,2.8,-2.5,-2.3,-1.5,25.0*,43.0*,47.7*,
COC(=O)Nc1nc(-c2ccccc2)c(C(=O)c2ccc(Cl)cc2)s1,2.0,-7.4,-4.2,0.5,44.0*,44.3*,65.2*,
CCc1ccccc1NC(=O)c1nnn(CC(=O)Nc2cccc(C)c2C)c1N,-0.4,-7.2,-5.8,1.8,41.4*,41.2*,48.1*,
N=c1c2c(ccn1Cc1ccccc1)Oc1ccc3ccccc3c1C2c1ccccc1 (centres undefined),x,-4.3,x,x,x,x,x,
CC(=O)Nc1sc(C)c(C)c1C(=O)OCC(=O)Nc1ccc(S(N)(=O)=O)cc1,0.9,-7.2,-4.7,-0.9,9.6*,12.6*,23.3*,
O=c1c2ccccc2[nH]c(=S)n1Cc1ccc2c(c1)OCO2,-0.7,5.8,-2.0,0.2,8.6*,12.2*,21.8*,
CN(C(=O)c1cccc(NC(=O)Cc2ccc(NC(=O)C3CCN(C(=O)c4ccccc4)CC3)cc2)c1)C1CC1,0.8,-8.0,-1.1,-0.7,0.7,x,x,
CCN(c1ccc(C(=O)CN2C(=O)NC3(CCOc4ccccc43)C2=O)cc1)S(C)(=O)=O (centres undefined),4.5,-17.7,-2.4,0.3,9.8*,33.6*,32.4*,PG9 bind DR=>67;PGV04 binding DR=>67;PG126 binding DR=>67
Cc1ccc(C(=O)NC(=S)NCCCN2CCOCC2)cc1,-6.4,5.4,-0.1,-0.1,-0.8,x,x,
O=c1cc(-c2ccccc2F)oc2ccccc12,2.7,1.1,-8.7,0.7,-1.2,x,x,
Cc1ccc(C)c(Cn2c(=O)n(CCC(=O)NCc3ccco3)c(=O)c3sccc32)c1,-0.4,11.6,-0.5,0.4,11.7*,13.2*,17.6*,
O=C(Nc1ccccc1C(=O)Nc1ccccc1)c1ccccc1F,-4.1,-0.5,-2.7,0.4,21.2*,21.1*,27.7*,
CCOC(=O)c1cc(-c2cccc(C(F)(F)F)c2)nc2nc(SC)[nH]c(=O)c12,9.6,-14.2,-2.5,0.6,-1.0,x,x,
CCN(CC)C(=O)CSc1nc(N)c(C#N)c(-c2cccs2)c1C#N,3.7,3.5,-2.1,1.5,44.1*,17.9*,29.7*,

# Screening data deposited in PubChem BioAssay by The Scripps Research Institute Molecular Screening Center.
